# High-throughput results from PubChem.
# Many of the other results were omitted from the sample, so hits are more common in it than they were.
# Hedgehog inh: Sonic Hedgehog pathway inhibition; Shh-LIGHT2 Gli-luciferase reporter, 30 h; inhibition, % (concentration not given with the values); 22,000 tested, 2.1% active; AID 2313;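 active = mean inhibition across valid replicates above about 65%, limit read from the data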;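 note: pathway switched on by Shh-conditioned medium diluted 1 in 25 in low serum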
# MITF inhib: blocks MITF activity. 37,000 tested, 0.28% active. TRPM1 promoter luciferase, luminescence, 24 h. inhibition, % (concentration not given with the values). AID 2240; in the data active = inhibition above about 85%;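 note: human melanocyte line stably carrying TRPM1 promoter luciferase reporter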
# BJeLR viability: compounds reducing viability of BJeLR cells | 30,000 tested, 0.64% active | BJeLR fibroblasts viability, CellTiterGlo ATP luminescence, 48 h; HRASV12, hTERT and SV40 LT/ST transformed | viability loss activity score, % (concentration not given with the values); in the data active = viability loss activity score above about 50%;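 note: higher score means fewer live cells and less ATP luminescence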
# * = called active by the depositor; u = inconclusive; x = no result shown.
SMILES,Hedgehog inh,MITF inhib,BJeLR viability
O=c1cc(N2CCOCC2)oc2c(-c3ccccc3)cccc12,71*,36,5
Cc1ccc(C(=O)Cn2c3c(sc2=N)CCCC3)cc1,76*,88*,4
C[C@@H]1CCCCO[C@@H](CN(C)C(=O)Nc2ccc(F)cc2)[C@@H](C)CN([C@H](C)CO)C(=O)c2cc(NS(=O)(=O)c3cn(C)cn3)ccc2O1,-8,13,x
Cc1ccc(Oc2ccc3c(c2)C(=O)N(CC(=O)O)C3=O)cc1,x,x,1
CCCC(C)C(=O)Nc1cccc(Br)c1 (stereo not drawn),x,x,6
C=C(C(=O)O[C@H]1C/C(C)=C\CC/C(CO)=C\[C@H]2OC(=O)C(=C)[C@H]12)C(O)CO (stereo partly drawn),18,-33,-8
COC(=O)C(Cc1c[nH]c2ccccc12)NC(=O)c1ccc(OC)cc1 (stereo not drawn),x,x,-1
COc1ccc(-n2c(-c3ccc(C(C)(C)C)cc3)n[nH]c2=S)cc1,x,x,-3
C[C@@H]1O[C@@H](O[C@H]2[C@H](O[C@H]3[C@H](O[C@H]4CC[C@@]5(C)C(CC[C@]6(C)C5CC=C5[C@@H]7CC(C)(C)C[C@@H](O)[C@]7(C)CC[C@]56C)[C@@]4(C)CO)O[C@H](C(=O)O)[C@@H](O)[C@@H]3O)OC[C@H](O)[C@@H]2O)[C@H](O)[C@H](O)[C@H]1O (stereo partly drawn),23,-7,9
C[C@@H]1CN([C@H](C)CO)C(=O)c2cccc(NC(=O)Nc3ccc(F)cc3)c2O[C@@H]1CN(C)C(=O)Nc1cccc2ccccc12,-126,-1,-8
Cc1cccc(NC(=O)C23CC4CC(C2)CC(n2nnc(C)n2)(C4)C3)c1,x,x,-5
O=C1C(Cc2ccc(-c3nn[nH]n3)cc2)=C(c2ccccc2)S(=O)(=O)c2ccccc21,107*,14,1
O=C(CCNS(=O)(=O)c1cccc2nsnc12)NC1CCCC1,x,x,-6
C[C@@H]1CN([C@H](C)CO)C(=O)c2cccc(NC(=O)C3CCOCC3)c2O[C@H]1CN(C)Cc1ccc(Cl)c(Cl)c1,70*,1,4
COc1ccc(NC(=O)Nc2ccc3c(c2)C(=O)N([C@@H](C)CO)C[C@H](C)[C@@H](CN(C)Cc2ccc(Oc4ccccc4)cc2)O3)cc1,3,-10,0
Cc1nn2c(-c3ccc(NC(=O)c4ccccc4Cl)cc3)nnc2c2ccccc12,x,x,2
C[S+](O)c1ccc(CSc2nc(-c3ccc(F)cc3)c(-c3ccncc3)[nH]2)cc1 (stereo not drawn),-55,-7,-1
CC1(C)CC(=O)C=C(SCC(=O)Nc2cc(C(F)(F)F)cc(C(F)(F)F)c2)S1,92*,52,7
O=c1[nH]c(SCc2ccc(C(F)(F)F)cc2)nc2c1cnn2-c1ccccc1,x,x,-2
Cc1cccc(-c2nnc(SCC(=O)Nc3c(Cl)cc(Cl)cc3Cl)o2)c1,x,8,x
CCCc1nn(C)c2c(=O)[nH]c(-c3cc(S(=O)(=O)N4CCN(C)CC4)ccc3OCC)nc12,-51,4,-3
CC(C)(C)C(=O)CSc1nc(N)c(C#N)c(-c2cccs2)c1C#N,x,x,0
O=C(NCCn1cc(SCC(=O)N2CCCCC2)c2ccccc21)c1ccccc1F,x,x,-13
CC1(C)CC[C@]2(C(=O)O[C@@H]3O[C@H](CO)[C@@H](O)[C@H](O)[C@H]3O)CC[C@]3(C)C(=CCC4[C@@]5(C)CC[C@H](O[C@@H]6O[C@H](CO)[C@@H](O)[C@H](O[C@@H]7O[C@H](CO)[C@@H](O)[C@H](O)[C@H]7O)[C@H]6O[C@@H]6O[C@H](CO)[C@H](O)[C@H](O)[C@H]6O)C(C)(C)C5CC[C@]43C)[C@@H]2C1 (stereo partly drawn),-4,x,x
O=c1cc(N2CCOCC2)oc2c1ccc1ccccc12,-70,-2,4
SMILES,Hedgehog inh,MITF inhib,BJeLR viability
C[C@H]1O[C@@H](O[C@H]2[C@@H](O)C[C@H](O[C@H]3[C@@H](O)C[C@H](O[C@H]4CC[C@@]5(C)[C@H](CC[C@@H]6[C@@H]5C[C@@H](O)[C@]5(C)[C@@H](C7=CC(=O)OC7)CC[C@]65O)C4)O[C@@H]3C)O[C@@H]2C)C[C@H](O)[C@@H]1O,-20,45,99*
C[C@@H]1O[C@@H](O[C@@H]2[C@@H](O)[C@H](O[C@@H]3[C@@H](O)[C@H](C)O[C@@H](O[C@H]4[C@H](O[C@H]5CC[C@@]6(C)C(CC[C@]7(C)C6CC=C6[C@@H]8CC(C)(C)CC[C@]8(C(=O)O)CC[C@]67C)[C@]5(C)CO)OC[C@H](O)[C@@H]4O)[C@@H]3O)O[C@H](CO)[C@H]2O[C@@H]2O[C@H](CO)[C@@H](O[C@@H]3OC[C@@H](O)[C@H](O)[C@H]3O)[C@H](O)[C@H]2O)[C@H](O)[C@H](O)[C@H]1O (stereo partly drawn),78*,-4,4
CO[C@@]12[C@H](COC(N)=O)C3=C(C(=O)C(C)=C(N)C3=O)N1C[C@@H]1N[C@@H]12,34,65,58*
CCN1CCN(c2cc(C)c3cc(NC(=O)COc4ccc(Cl)cc4)ccc3n2)CC1,x,x,1
CCc1ccc(NC(=O)CCC(=O)Nc2ccc3nc(N4CCCCC4)cc(C)c3c2)cc1,x,x,-3
CN(C)C(=S)N(C#N)c1nc(N(C)C)nc(N(C)C)n1,x,x,-5
Oc1c(C(Nc2cccc(Cl)c2)c2cccnc2)ccc2cccnc12 (stereo not drawn),75*,37,-1
Cc1c(-c2ccccc2)[n+](=O)c(-c2ccc(Br)cc2)c(C)n1[O-],67*,9,-2
CC(=O)OC1/C=C(/C(=O)O)CC/C=C(/C)C(=O)/C=C\C1(C)C (stereo not drawn),65*,-11,-6
CCc1ccc(/C=N/N2CCN(Cc3ccccc3)CC2)cc1,x,x,2
C[C@@H]1CN([C@H](C)CO)C(=O)c2cc(NS(=O)(=O)c3ccccc3)ccc2O[C@@H]1CN(C)Cc1ccc(Oc2ccccc2)cc1,88*,35,0
O=c1nc2c(-c3cccc(C(F)(F)F)c3)n[nH]n2c2ccccc12,x,x,3
COc1ccc(/C=c2/[nH]/c(=C\C(=O)c3ccccc3)c(=O)[nH]c2=O)cc1OC,x,x,4
COc1c(-c2coc3cc4c(cc3c2=O)CC(O)C(C)(C)O4)ccc2c1C=CC(C)(C)O2 (stereo not drawn),91*,99*,15
O=C(Nc1ccccc1)C1CCN(S(=O)(=O)c2ccccc2)CC1,x,x,-4
C[C@H]1CN([C@@H](C)CO)C(=O)c2cccc(NC(=O)c3ccc(-c4nccs4)cc3)c2O[C@H]1CN(C)S(=O)(=O)c1ccc(Cl)cc1,93*,-16,5
CO[C@@H]1C=C[C@@]23c4cc5c(cc4CN(CC2O)[C@H]3C1)OCO5 (stereo partly drawn),88*,49,18
CC1(C)C(c2ccccc2)=[N+]([O-])C(c2ccc(Br)cc2)N1O (stereo not drawn),x,x,0
CCCCC1=NC2(CCCC2)C(=O)N1Cc1ccc(-c2ccccc2-c2nn[nH]n2)cc1,-21,5,-7
COc1ccc(NC(=O)N(C)C[C@@H]2Oc3ccc(NS(=O)(=O)c4ccc(Cl)cc4)cc3CC(=O)N([C@@H](C)CO)C[C@@H]2C)cc1,-13,12,x
N/C(=N\O)c1cn(CCOc2ccccc2Cl)c2ccccc12,x,x,6
CCOc1ccc(-c2cc(C(F)(F)F)c(C#N)c(SCC)n2)cc1,x,x,2
N#CC(C#N)=C(Nc1ccccc1Cl)SCc1cccc(F)c1,112*,89*,24
C[C@@H]1O[C@@H](O[C@H]2[C@H](O)[C@@H](O[C@@H]3O[C@H](CO)[C@@H](O)[C@H](O[C@@H]4O[C@H](CO)[C@@H](O)[C@H](O)[C@H]4O)[C@H]3O)[C@H](O[C@H]3CC[C@@]4(C)C(=CC[C@@H]5C4CC[C@@]4(C)C5C[C@@H]5O[C@]6(CC[C@@](C)(CO[C@@H]7O[C@H](CO)[C@@H](O)[C@H](O)[C@H]7O)O6)[C@@H](C)[C@@H]54)C3)O[C@@H]2CO)[C@H](O)[C@H](O)[C@H]1O (stereo partly drawn),70*,6,u
CCC(C)C1NC(=O)C(CC(C)C)NC(=O)C(CC(=O)O)NC(=O)C(C(C)C)NC(=O)C(CC(C)C)NC(=O)C(CC(C)C)NC(=O)C(CCC(N)=O)NC(=O)CC(CCCCCCCCCC(C)C)OC1=O (stereo not drawn),77*,x,x
Cc1ccc(S(=O)(=O)N[C@@H](Cc2ccccc2)C(=O)CCl)cc1,95*,83,25
CC1(C)CC[C@@]2(C(=O)O)C(C1)C1=CCC3[C@@]4(C)CC[C@H](O[C@@H]5O[C@H](C(=O)O)[C@@H](O[C@@H]6OC[C@@H](O)[C@H](O)[C@H]6O)[C@H](O)[C@H]5O)C(C)(C)C4CC[C@@]3(C)[C@]1(C)C[C@H]2O (stereo partly drawn),2,x,x
C/C=C(\C)C(=O)OC1C(OC(=O)/C=C(/C)CC(=O)O)C2(CO)C(O)CC3(C)C(=CCC4C5(C)CCC(OC6OC(C(=O)O)C(O)C(OC7OC(C)C(O)C(OC8OC(CO)C(O)C(O)C8O)C7O)C6O)C(C)(C)C5CCC43C)C2CC1(C)C (stereo not drawn),97*,98*,67*
